Laboratory results as given in PubChem BioAssay (NCATS).
Results filed as inconclusive are left out. Unmarked numbers belong to inactive results. Calls of active or inactive are those of the source. Calls follow the shape of the dose curve; as a rule, active = well fitted cell-killing curve with a large enough effect; inconclusive = small, poorly fitted or top-dose-only effect, or effect the other way; inactive = no such curve, though single readings can be large or run the other way.

assay: Quantitative High-Throughput drug screen in 47 multiple myeloma cell lines against the NCATS MIPE library collection: JIM1_ECACC cell viability assay (AID 1918964); settings: JIM1 myeloma viability, CellTiter-Glo ATP luminescence, 48 h; series mostly up to 45.8 µM; viability (% of DMSO): at the top concentration
Summary of the method: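 Steps: seed 500 cells per well; pin-transfer MIPE 4.0 library; incubate 48 h at 37C, 5% CO2, humidified; add CellTiter-Glo, 5 min room temperature; read luminescence.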
Potency is read from the fitted curve at half-maximal effect.

Structure (SMILES) | viability (% of DMSO) [%] | Potency
CCc1cccc(CC)c1NC(=O)N1Cc2[nH]nc(NC(=O)c3ccc(N4CCN(C)CC4)cc3)c2C1 | 87.6 | –
NC1(C(=O)N[C@@H](CCO)c2ccc(Cl)cc2)CCN(c2ncnc3[nH]ccc23)CC1 | – | 0.209 µM (active)
CC(C)=CCCC(C)=CCCC(C)=CCCC(C)=CCCC(C)=CCCC(C)=CCCC(C)=CCCC(C)=CCCC(C)=CCO | 124 | –
CC(=O)OCC(=O)[C@@]12OC(C)(C)O[C@H]1C[C@H]1[C@@H]3C[C@H](F)C4=CC(=O)C=C[C@]4(C)[C@@]3(F)[C@@H](O)C[C@@]12C | 78 | –
CCCCCOC(=O)Nc1nc(=O)n([C@@H]2O[C@H](C)[C@@H](O)C2O)cc1F (stereo not given in full) | 69 | –
Nc1[nH]nc2nnc(-c3c(-c4ccccc4)nn4ccccc34)cc12 | – | 3.32 µM (active)
O=C(Nc1cccc(C(F)(F)F)c1)Nc1cc(S(=O)(=O)NC2CC2)ccc1-c1ccsc1 | 104 | –
Cc1nc2c([nH]1)CCN(C(=O)c1ccc(NC(=O)c3ccccc3-c3ccccc3)cc1)c1ccccc1-2 | 82.1 | –
CCN(CC)CCCCNc1nc2cc(Cl)c(Cl)cc2nc1-c1ccc(-c2cccs2)s1 | – | 9.35 µM (active)
CC1CCN(c2cc(N3CCN(C)CC3)ccc2NC(=O)c2cc(C#N)c[nH]2)CC1 | 115 | –
Cc1cn([C@@H]2C[C@@H](O)[C@H](CO)O2)c(=O)[nH]c1=O | 109 | –
Cc1cccc(-c2[nH]c(C(C)(C)C)nc2-c2ccc3c(c2)OCO3)n1 | – | 6.62 µM (active)
CCCCC[C@H](O)C=C[C@H]1[C@H](O)CC(=O)[C@H]1CCCCCCC(=O)O | 114 | –
C[C@@H](O)[C@H]1C(=O)N2C(C(=O)OCOC(=O)C(C)(C)C)=C(SC3CN(C4=NCCS4)C3)[C@H](C)[C@H]12 | 109 | –
N#CC(c1ccnc(NCCc2cccnc2)n1)c1nc2ccccc2s1 (stereo not given) | – | 5.9 µM (active)
C[C@@H]1CCO[C@H]2Cn3cc(C(=O)NCc4ccc(F)cc4F)c(=O)c(O)c3C(=O)N12 | – | 23.5 µM (active)
COC(=O)N1CCN(Cc2cccc(NC(=O)Nc3ccc(C)nc3)c2F)CC1 | 92.6 | –
CCN1C[C@H](C)n2c(c(O)c3c(=O)n(Cc4ccc(F)c(Cl)c4)nc(C(=O)NC)c32)C1=O | 96.5 | –
CNC(=O)c1cc(Oc2ccc(NC(=O)Nc3ccc(Cl)c(C(F)(F)F)c3)c(F)c2)ccn1 | – | 13.2 µM (active)
CC[C@H](C)C(=O)O[C@H]1C[C@H](O)C=C2C=C[C@H](C)[C@H](CC[C@@H](O)C[C@@H](O)CC(=O)O)[C@H]21 | 77 | –

assay: Quantitative High-Throughput drug screen in 47 multiple myeloma cell lines against the NCATS MIPE library collection: INA6_PLB cell viability assay (AID 1918965; also: nearly all actives have a fitted effect of over 55% in size;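 as to viability (% of control): 100% = DMSO-only wells and 0% = media-only wells without cells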); settings: INA6 myeloma viability, CellTiter-Glo ATP luminescence, 48 h; series mostly up to 45.8 µM; viability (% of control): at the top concentration
Summary of the method: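 Viability readout: CellTiter-Glo luminescence following 5 min room-temperature incubation with reagent. Prior exposure: 48 h, 37C, humidified 5% CO2, 500 cells per well.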

Structure (SMILES) | Potency | viability (% of control) [%]
CCc1cccc(CC)c1NC(=O)N1Cc2[nH]nc(NC(=O)c3ccc(N4CCN(C)CC4)cc3)c2C1 | 4.69 µM (active) | –
N#Cc1ccc(Oc2ccc3c(c2)COB3O)cc1 | 20.9 µM (active) | –
CCNC(=O)c1noc(-c2cc(C(C)C)c(O)cc2O)c1-c1ccc(CN2CCOCC2)cc1 | 0.0833 µM (active) | –
Cc1cc(C(C)Nc2ccccc2)c2nc(N3CCOCC3)cc(=O)n2c1 (stereo not given) | 18.7 µM (active) | –
NC1(C(=O)N[C@@H](CCO)c2ccc(Cl)cc2)CCN(c2ncnc3[nH]ccc23)CC1 | 7.43 µM (active) | –
CC(C)=CCCC(C)=CCCC(C)=CCCC(C)=CCCC(C)=CCCC(C)=CCCC(C)=CCCC(C)=CCCC(C)=CCO | – | 188
c1ccc(-c2oc3ncnc(NC[C@@H]4CCCO4)c3c2-c2ccccc2)cc1 | 16.6 µM (active) | –
Nc1[nH]nc2nnc(-c3c(-c4ccccc4)nn4ccccc34)cc12 | 1.05 µM (active) | –
CCCCC(F)(F)[C@@]1(O)CC[C@H]2[C@H](CC(=O)[C@@H]2CCCCCCC(=O)O)O1 | – | 156
CCN(CC)CCCCNc1nc2cc(Cl)c(Cl)cc2nc1-c1ccc(-c2cccs2)s1 | 4.69 µM (active) | –
Cc1cccc2c1CC[C@H](CN1CCC(c3c(Cl)cccc3Cl)CC1)C[C@@H]2O | 18.7 µM (active) | –
Cc1cn([C@@H]2C[C@@H](O)[C@H](CO)O2)c(=O)[nH]c1=O | 0.0166 µM (active) | –
Cc1cccc(-c2[nH]c(C(C)(C)C)nc2-c2ccc3c(c2)OCO3)n1 | 2.64 µM (active) | –
N#CC(c1ccnc(NCCc2cccnc2)n1)c1nc2ccccc2s1 (stereo not given) | 3.72 µM (active) | –
CC1(C)OC2CC3C4CC(F)C5=CC(=O)C=CC5(C)C4C(O)CC3(C)[C@]2(C(=O)CO)O1 (stereo not given in full) | – | 100
C[C@@H]1CCO[C@H]2Cn3cc(C(=O)NCc4ccc(F)cc4F)c(=O)c(O)c3C(=O)N12 | 20.9 µM (active) | –
CCN1C[C@H](C)n2c(c(O)c3c(=O)n(Cc4ccc(F)c(Cl)c4)nc(C(=O)NC)c32)C1=O | – | 139
CNC(=O)c1cc(Oc2ccc(NC(=O)Nc3ccc(Cl)c(C(F)(F)F)c3)c(F)c2)ccn1 | 5.9 µM (active) | –
CC[C@H](C)C(=O)O[C@H]1C[C@H](O)C=C2C=C[C@H](C)[C@H](CC[C@@H](O)C[C@@H](O)CC(=O)O)[C@H]21 | – | 124
Cc1ccccc1C(=O)c1ccc(Nc2ccc(Br)cc2N)cc1Cl | 18.7 µM (active) | –
